What all share (assay): NCI-60 one-dose screen, 48 h (100 = growth as untreated, 0 = no growth, -100 = all killed)
Holding throughout (settings): 10 µM unless noted

The subject of assay [1] is HCT-15 colon.
The test system of assay [2] is HT29 colon.
The test system of assay [3] is SNB-75 CNS.
The subject of assay [4] is SNB-19 CNS.
Assay [5] deals with U251 CNS.
In assay [6] the test system is PC-3 prostate.
The test system of assay [7] is SK-MEL-5 melanoma.
Assay [8] deals with UACC-62 melanoma.
For assay [9], the system named is LOX IMVI melanoma.
The test system of assay [10] is SK-MEL-28 melanoma.

This is part of a sample that, as a whole, favours compounds with a hit. Of some 83,000 tested, about 20% had one in any assay.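 Note: values are percent growth. 100 is the growth of untreated cells, values between 100 and 0 indicate rising inhibition; between -100 and 0 indicates cell death.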 Unmarked numbers belong to inactive results. The source made the active and inactive calls. How the source made its calls: active means growth percent below 10; inactive means the rest.

With `COc1ccc(-c2nnc(SCC(=O)Nc3ccc(C(=O)/C=C/c4ccc(OC)c(OC)c4)cc3)o2)cc1`, the growth in assay [1] was 74.8%; in assay [2] it was 87.1%; in assay [3] it was 87.5%; in assay [4] it was 89.6%; in assay [5], 66.9%; in assay [6], 79.8%. The growth was 75.9% in [7], 82.9% in assay [8], 77.1% in assay [9] and 99.5% in assay [10].

For the molecule `CC(C)(C)C(=O)/C=c1/[nH]c(=O)/c(=C/c2ccccc2O)s1`, the growth in assay [1] is 33.8%; in [2], 72.2%; in assay [3], 66.5%; in assay [4], 66.5%; in assay [5] it was 27.8%; in assay [6] it was 53.4%. Besides, the growth in [7] is 42%; in assay [8], 58.3%; in assay [9], 40%; in assay [10], 69.6%.

For the molecule `CN(C)c1ccc2cc(-c3nc4ccccc4s3)c(N)nc2c1`, the growth in assay [1] is 41%; in assay [2] it was 23.9%; in assay [3], 63.9%; in assay [4], 60.7%; in assay [5], 33.2%; in assay [6], 20.2%. In addition, the growth is 58.7% in assay [7], 95.5% in assay [8], 85.3% in assay [9] and 98.3% in [10].

Turning to `COc1ccc2c(c1)nnn1c3ncccc3c(N=O)c21`, the growth was -33.2% (active) in [1]; -48.8% (active) in assay [2]; -23.3% (active) in assay [3]; -4.29% (active) in assay [4]; -64.4% (active) in assay [5]; 9.89% (active) in assay [6]. Besides, the growth in assay [7] was 36%; in assay [8], -76.8% (active); in [9], -59.1% (active); in assay [10], 16.2%.

In the case of `NC(=O)C1=C[C@H]2[C@H]3C=C[C@@]2(O)C(=O)O[C@@H]3O1`, the growth in assay [1] was 44.8%; in [2], 47%; in assay [3], 76.7%; in [4], 82%; in assay [5], 63.1%; in assay [6], 59.1%. The growth in [7] is 60.7%; in [8], 35.5%; in assay [9] it was 22.9%; in assay [10] it was 25.2%.

In the case of `COc1cc(Br)c(-c2nc(-c3ccccc3)c(-c3ccccc3)n2Cc2ccccc2)cc1OC`, the growth was 47.4% in [1]; 32.3% in assay [2]; 86.7% in [3]; 67.2% in assay [4]; 64.1% in assay [5]; 29.7% in assay [6]. The growth in assay [7] was 54%; in assay [8], 53.1%; in assay [9], 61.3%; in assay [10] it was 91.1%.

`COc1ccccc1S(=O)(=O)Nc1ccc2c3c(cc(-c4cnn(C)c4)nc13)C(=O)N2C`: the growth in assay [1] is 27.6%; in assay [2] it was 18%; in assay [3] it was 26.6%; in assay [4], 50%; in [5], 52%; in [6], 42.1%. The growth is 29.5% in [7], 18.2% in assay [8], 10.4% in assay [9] and 63.1% in assay [10].

With `O=C(Nc1ccc(-n2cc(-c3ccncc3)c(-c3ccc(O)c(Cl)c3)n2)cc1)Nc1cc(C(F)(F)F)cc(C(F)(F)F)c1`, the growth in assay [1] is 61.1%; in assay [2] it was 97.2%; in assay [3] it was 72.2%; in assay [4] it was 47.6%; in [5] it was 37.7%; in [6], 50.4%. The growth in assay [7] was 54%; in [8] it was 64.1%; in assay [9], 51.4%; in [10], 76.8%.

For `COc1ccc(Cl)cc1NC(=O)c1cc2c([nH]1)-c1nc(N)sc1CCC2`, the growth in assay [1] was 97.7%; in assay [2] it was 83.2%; in assay [3] it was 105%; in assay [4], 112%; in [5], 101%; in [6], 97.8%. Also, the growth in assay [7] is 101%; in assay [8], 93.1%; in [9], 91.7%; in assay [10] it was 103%.

For `c1ccc2nc(Cn3cc[n+](Cc4ccc5ccccc5n4)c3)ccc2c1`, the growth in [1] is 102%; in [2] it was 41.9%; in [3], 70.7%; in assay [4], 47.7%; in assay [5], 44.2%; in assay [6], 42.6%. Further, the growth in assay [7] was 16.9%; in [8], 54.6%; in [9], 75.4%; in assay [10], 63.8%.

For `N#Cc1c2c(c(N)[nH]c1=O)C(=O)NC2(O)c1ccccc1` (stereo not given), the growth was 106% in assay [1]; 97% in [2]; 106% in [3]; 114% in [4]; 101% in assay [5]; 102% in assay [6]. Also, the growth is 98.6% in assay [7], 107% in assay [8], 98.5% in assay [9] and 114% in [10].

Take `O=C(O)c1ccc(-n2cc(/C=N/Nc3ccccc3F)c(-c3ccc(O)cc3)n2)cc1`: the growth in assay [1] was 73.1%; in [2], 101%; in assay [3] it was 82.8%; in assay [4], 95.2%; in assay [5] it was 86.9%; in assay [6] it was 74.8%. In addition, the growth is 78% in assay [7], 46.5% in assay [8], 37% in assay [9] and 97.1% in assay [10].

For `CN(C)C(=O)Nc1nc2cc(Cl)c(Cl)cc2[nH]1`, the growth is 26.1% in assay [1]; 5.63% (active) in [2]; 14.7% in assay [3]; 27% in [4]; 25.6% in assay [5]; 18.9% in assay [6]. For the same molecule, the growth in assay [7] is 19%; in [8], 23.1%; in assay [9], 47.8%; in assay [10], 73.4%.

As for `O=C(CSc1nnc(-c2ccc(Cl)cc2)o1)Nc1ccc(C(=O)/C=C/c2ccccc2)cc1`, the growth in assay [1] is 96.7%; in [2] it was 98%; in assay [3], 90.4%; in assay [4], 86.9%; in assay [5], 99.3%; in assay [6], 99.4%. The growth was 98% in assay [7], 85.6% in [8], 85.3% in assay [9] and 105% in assay [10].

Take `COc1ccc(/C=C/C(=O)c2ccc(-n3cc(CN4CCN(c5cc6c(cc5F)c(=O)c(C(=O)O)cn6C5CC5)CC4)nn3)cc2)cc1OC`: the growth is 33.8% in assay [1]; 4.76% (active) in assay [2]; 65.5% in assay [3]; 44.7% in assay [4]; 10.6% in assay [5]; 9.95% (active) in assay [6]. The growth in assay [7] was 50.9%; in assay [8] it was 54.1%; in assay [9], -1.51% (active); in assay [10], 34.6%.

Regarding `Nc1ncc(-c2ccc3ncnc(Nc4cncc(Cl)c4)c3c2)cn1`, the growth in assay [1] was 73.2%; in assay [2], 68.6%; in [3] it was 31.4%; in [4], 76.7%; in assay [5], 73.3%; in assay [6] it was 48.8%. The growth in assay [7] is 66.4%; in assay [8], 56.9%; in [9] it was 61.5%; in [10] it was 69.5%.

For the molecule `COc1ccc(/C=C/C(=O)c2ccc(Oc3ncnc4ccccc34)cc2)cc1OC`, the growth in assay [1] was 24.3%; in assay [2] it was 27.4%; in [3], 74.8%; in assay [4], 64.9%; in assay [5], 50.9%; in [6], 82.1%. Moreover, the growth in [7] is 72.5%; in assay [8], 76.9%; in [9], 13.8%; in [10] it was 104%.

In the case of `O=C(Nc1cccc(-n2ccc3c(NC(=O)c4ccccc4)ncnc32)c1)Nc1ccc(Cl)c(C(F)(F)F)c1`, the growth is 34.1% in assay [1]; 26.6% in assay [2]; 44.4% in [3]; 46.5% in assay [4]; 31.7% in [5]; 22.7% in assay [6]. Also, the growth in assay [7] is 19%; in [8], 39.5%; in assay [9] it was 24.7%; in [10] it was 49.4%.

`CSc1nc(N)nc2c1ncn2C`: the growth in assay [1] is 102%; in [2], 87.1%; in [3], 96.4%; in [4], 110%; in [5], 95.4%; in assay [6], 72.5%. For the same molecule, the growth in assay [7] is 100%; in [8], 102%; in [9], 92.6%; in assay [10], 109%.

Consider `O=[N+]([O-])c1ccc(NS(=O)(=O)c2ccccc2)c2ccccc12`, for which the growth in assay [1] was 46.8%; in assay [2] it was 57.5%; in assay [3], 42.5%; in [4], 48.4%; in assay [5], 37.5%; in assay [6] it was 53.2%. Moreover, the growth in assay [7] is 0.136% (active); in [8], 22.7%; in assay [9], 43.8%; in [10], 37.5%.

With `COc1ccccc1S(=O)(=O)Nc1ccc2c3c(cc(-c4cnn(C5CC5)c4)nc13)C(=O)N2C`, the growth in assay [1] is 62.7%; in [2], 44%; in assay [3], 19.2%; in assay [4] it was 77.6%; in assay [5] it was 81.6%; in assay [6], 61.3%. Moreover, the growth in assay [7] is 57.5%; in assay [8], 35.4%; in assay [9], 47.5%; in [10] it was 77%.

For the molecule `COc1cc(-c2nc3ccccc3s2)ccc1OCc1nc2n(n1)S(=O)(=O)c1ccccc1N2C`, the growth in assay [1] is 91.5%; in assay [2] it was 100%; in assay [3], 41%; in assay [4], 91%; in assay [5], 73.2%; in [6], 80.8%. Besides, the growth in assay [7] is 82.1%; in [8], 103%; in assay [9] it was 72.3%; in assay [10] it was 103%.

Take `CC(NCCC(c1ccccc1)c1ccccc1)c1ccccc1` (stereo not given): the growth in assay [1] is 75%; in assay [2], 13.1%; in assay [3], 87.3%; in assay [4], 90.7%; in [5] it was 61.1%; in assay [6], 48%. The growth in assay [7] was 85.8%; in assay [8] it was 93.3%; in assay [9], 74.6%; in assay [10], 75.5%.

Take `C#C[C@H](O)/C=C/CCCCCCC#C[C@H](O)CC[C@@H](O)C#CCCCCCC/C=C/[C@@H](O)C#C`: the growth in [1] is 80.4%; in [2] it was 80.6%; in [3], 85.1%; in assay [4], 101%; in assay [5] it was 89.3%; in assay [6] it was 80.7%. Besides, the growth was 91.9% in assay [7], 80% in assay [8], -71.2% (active) in assay [9] and 101% in assay [10].

As for `O=S(=O)(O)c1ccc(F)cc1`, the growth in assay [1] was 104%; in [2], 96.5%; in assay [3], 101%; in [4], 114%; in assay [5], 109%; in assay [6], 106%. In addition, the growth was 105% in [7], 107% in assay [8], 98.9% in [9] and 111% in assay [10].

As for `CSc1ccc(C(=O)C[n+]2cccc(C)c2)cc1`, the growth is 103% in assay [1]; 99.8% in assay [2]; 90.7% in assay [3]; 97.8% in assay [4]; 101% in [5]; 96% in assay [6]. The growth in assay [7] was 100%; in [8] it was 95.1%; in assay [9], 103%; in [10], 105%.

Regarding `COC(=O)CCCNS(=O)(=O)c1cc(C(=O)Nc2ccc(NC(=O)c3cc(S(=O)(=O)NCCCC(=O)OC)c(O)c(O)c3O)cc2)c(O)c(O)c1O`, the growth in [1] was 92.1%; in [2] it was 79.8%; in [3], 95.1%; in assay [4], 96.1%; in [5] it was 70.3%; in [6] it was 83.3%. The growth in assay [7] is 93.6%; in assay [8], 76.7%; in assay [9], 2.88% (active); in assay [10] it was 110%.

These data come from PubChem BioAssay (NCI).
